The results in this text go back to PubChem BioAssay (EPA / NIEHS).

Records with an inconclusive call do not appear. The source made the active and inactive calls. The calls were made as follows: active = hit-call score of the fitted dose curve at least 0.9, where 1 is the maximum; inconclusive = response in the unintended direction; inactive = score below 0.9.

This assay can be described thus: CCTE_Shafer_MEA_acute_AB: CCTE's Alamar Blue Assay for Cytotoxicity in the Neural Acute Assay, Shafer Lab (AID 2284069).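 Also: active compounds lower the viability signal compared with DMSO wells.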 The method, then:
CCTE_Shafer_MEA_acute assay is conducted using Axion Biosystems 48 well microelectrode array (MEA) plates and Maestro recording system. Each well of the MEA plate contains a grid of 16 microelectrodes embedded in the culture surface. Electrically active cells, such as neurons, can be cultured over the electrodes, and electrical activity in these cells can be recorded extracellularly. The spontaneous firing of neurons is captured from each electrode on a microsecond timescale providing both temporally and spatially precise data. […] The CCTE_Shafer_MEA_acute assay uses primary cultures of rat cortical neurons. As these cultures mature over time, neural networks develop functional activity and form cohesive networks in which electrical activity can be highly coordinated. Baseline 40-minute recordings are made on days post-plating 13 or 15, followed by a secondary 40-minute recording after chemical exposure.CCTE_Shafer_MEA_acute_AB is a component of the CCTE_Shafer_MEA_acute assay. It measures the resazurin reduction using fluorescence.Data from the assay component CCTE_Shafer_MEA_acute_AB was analyzed into 1 assay endpoint. This assay endpoint, CCTE_Shafer_MEA_acute_AB, was analyzed in the positive analysis fitting direction relative to DMSO as the negative control and baseline of activity. Using a type of viability reporter, loss-of-signal activity can be used to understand cell viability.
Metabolic activity was determined using the CellTiter Blue (CTB) assay (Promega Cat. #8081), following the manufacturer's instructions with the following modifications. Following the removal of the 50 uL sample for the LDH assay, 450 uL of media was removed from each well and replaced with 200 uL of fresh media containing a 1:6 dilution of CTB reagent for the determination of metabolic activity. Fluorescence was measured in a Fluorostar Optima fluorimeter using an excitation wavelength of 544 nm and an emission wavelength of 590 nm.
For `COc1ccc2c(c1)c(CC(=O)O)c(C)n2C(=O)c1ccc(Cl)cc1`, the call was inactive.

Turning to `Cc1ccc(C(C)C)c(O)c1`, the result was inactive.

As for `CCOC(=O)C(C)(C)Oc1ccc(Cl)cc1`, the result was inactive.

In the case of `Clc1cc(Cl)c(Cl)cc1Cl`, the compound was called inactive.

For the compound `Nc1ccccc1N`, the compound was classed as inactive.

On to `C=CCOC(=O)c1ccccc1C(=O)OCC=C`, for which the result was inactive.

As to `Cc1ccc2ncccc2c1`, the call was inactive.

For the compound `Nc1nc(N)c2nc(CNc3ccc(C(=O)N[C@@H](CCC(=O)O)C(=O)O)cc3)cnc2n1`, the compound was called inactive.

As for `C=CCc1ccc(O)c(OC)c1`, the compound was called inactive.

For the compound `CN[C@H]1CC[C@@H](c2ccc(Cl)c(Cl)c2)c2ccc(S(N)(=O)=O)cc21`, the call was inactive.

As for `Cc1ccc(C)c(O)c1C`, the call was inactive.

With `COc1ccc(S(=O)(=O)N2C(=O)[C@@](c3ccccc3OC)(N3C[C@H](O)C[C@H]3C(=O)N(C)C)c3cc(Cl)ccc32)c(OC)c1`, the compound was classed as inactive.

On to `CC(C)(C)c1cc(O)c(C(C)(C)C)cc1O`, for which the result was inactive.

`NS(=O)(=O)c1cc2c(cc1Cl)NCNS2(=O)=O`: the compound was called inactive.

On to `FC(F)(F)C(F)(F)C(F)(F)C(F)(F)C(F)(F)C(F)(F)CCI`, for which the compound was called inactive.

In the case of `CCCc1cc(=O)[nH]c(=S)[nH]1`, the outcome was inactive.

For the compound `CNCc1cc(F)ccc1Oc1ccc(Cl)c(Cl)c1`, the compound was called inactive.

Regarding `CCCCCCCCCCCCCCCCCC(=O)O`, the compound was called inactive.

`c1cc(-c2ccncc2)ccn1`: the compound was classed as inactive.
